Source: PubChem BioAssay AID460 (PCMD, 2006)
The campaign covered roughly 58,000 compounds. About 100 (0.17%) were called active. No stated cut-off is given here; in the data, active means inhibition above about 45%; inactive means the rest. Many of the other results were omitted from the sample, so actives are more common in it than they were.

Target: Procathepsin L (Homo sapiens) (UniProt P07711)
Test: blockers of CTSL protease activity – biochemical (AID 460);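 further: 0% = enzyme with no compound and 100% = no enzyme blank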
Settings: purified cathepsin L, fluorogenic substrate, fluorescence; hits give high values;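 tested at 10 µM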

Procathepsin L (Homo sapiens), sequence (P07711 114-288 limits assumed): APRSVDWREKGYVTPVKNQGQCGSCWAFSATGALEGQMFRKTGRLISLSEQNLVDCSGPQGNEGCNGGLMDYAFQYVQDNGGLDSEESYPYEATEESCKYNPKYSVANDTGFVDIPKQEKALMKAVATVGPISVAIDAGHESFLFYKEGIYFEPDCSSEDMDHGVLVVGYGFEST
Procathepsin L (Homo sapiens), sequence (P07711 292-333 limits assumed): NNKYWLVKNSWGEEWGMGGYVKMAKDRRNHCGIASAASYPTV

inhibition, inactive:
Cc1c(C)c2cc3c4c(oc3c(C)c2oc1=O)CCCC4 2.98%
Cc1ccc(C)c(N(CC(=O)NCc2ccco2)C(=O)CCC(=O)Nc2ccccn2)c1 -0.88%
Cn1c(/C(C#N)=C2/CCCCCN2)nc2ccccc21 -2.23%
COCCn1c(=O)[nH]c2cc(C(=O)NCc3cccnc3)ccc2c1=O 1.59%
CN1CCN(S(=O)(=O)c2ccc3[nH]cc(C(=O)O)c(=O)c3c2)CC1 -3.14%
CCn1cc(C(=O)NCc2ccc(OC)cc2OC)c(=O)c2ccc(C)nc21 -0.88%
CC(=O)N=c1ncn(CC(COC(C)=O)OC(C)=O)c2nc[nH]c12 (stereo not drawn) -1.89%
COc1ccc(CCN=C2SCC(=O)N2C)cc1OC 11.7%
COC(=O)c1cc(S(=O)(=O)NC2CCN(Cc3ccccc3)CC2)cn1C -7.14%
CCCC(=O)N1c2ccccc2NC2=C(C(=O)CCC2)C1c1ccc(F)cc1 (stereo not drawn) 3.55%
CCN(CC)S(=O)(=O)c1cccc(C(=O)Nc2ccccc2)c1 -8.69%
Cc1ccc2nc3n(c(=O)c2c1)CCC3 14.4%
Cc1ccc(C2(c3ccc(C)cc3)NC(=O)N(Cc3c(C)noc3C)C2=O)cc1 13.3%
Nc1ccc(SCCN2C(=O)c3ccccc3C2=O)cc1 7.88%
CCOc1cc(C)c(Cl)cc1S(=O)(=O)n1nnc2ccccc21 3.04%
CC(=O)Nc1nc(C)c(Cc2ccccc2)c(=O)[nH]1 -7.6%
N#CC(C(=O)c1ccc(S(=O)(=O)N2CCCCCC2)cc1)c1nc2ccccc2[nH]1 (stereo not drawn) -6.58%
CCCc1cc(=O)[nH]c(SCC(=O)OCc2ccccc2)n1 -7.39%
CCS(=O)(=O)N1CCN(C(=O)c2cccs2)CC1 3.99%
COc1cc(C2C(C#N)=C(C)NC3=C2C(=O)CC(C)(C)C3)ccc1O (stereo not drawn) 4.18%
CCOC(=O)C1CCc2nc3ccccc3c(=O)n21 (stereo not drawn) 17.4%
CCOC(=O)C1=C(C)NC(=O)N(C(C)=O)C1c1ccc(Cl)cc1 (stereo not drawn) 12.8%
CCc1nnc(NC(=O)CCC(=O)O)s1 3.51%
O=C(O)C1CC=CCC1C(=O)NCCc1ccccc1 (stereo not drawn) -8.83%
CC12COC3(C(=O)Nc4ccc(Cl)cn4)CC1CCC32C (stereo not drawn) 11.5%
O=C(Nn1cc(C(=O)N2CCN(c3ccccc3F)CC2)c2ccccc2c1=O)c1cnccn1 -5.99%
COc1ccc(NC2CC(=O)N(C)C2=O)cc1 (stereo not drawn) 4.64%
CC1CCN(Cc2nc3c(c(=O)n(C)c(=O)n3C)n2Cc2cccc3ccccc23)CC1 0.14%
CC(=O)Oc1ccc2c(C)c(CC(C)O)c(=O)oc2c1 (stereo not drawn) -70.3%
C[N+](C)(C)CCNC(=O)c1c(O)c2c([nH]c1=O)CCCC2 8.42%
CC(NC(=O)Nc1ccccc1)c1ccccc1 (stereo not drawn) 1.63%
COc1ccc(-c2ccnc(SCC(=O)N3CCOCC3)n2)cc1 11.9%
CC(C)c1ccc(NS(=O)(=O)c2cn(C)c(=O)n(C)c2=O)cc1 12.5%
CCN(CC)CCCNC(=O)c1cc(-c2cccc(Cl)c2)on1 10.3%
CCOC(=O)c1ccc(NC(=O)CSc2nnc(COc3ccccc3OC)n2C)cc1 -5.46%
CN(Cc1ccccc1)Cc1ccccc1F 6.62%
CCN(Cc1ccccc1)C(=O)CSc1nc(C)cc2c1C(=O)OC2 5.38%
CC(C)Cc1nc(N2CCOCC2)c(C#N)c2c1CCC2 -1.22%
CCn1c(SCC(=O)Nc2nc3ccc(OC)cc3s2)nnc1-c1ccoc1C 19.9%
COc1cc(-c2nn3c(-c4cccc(C)c4)nnc3s2)cc(OC)c1OC 0.7%
COc1ccccc1-c1cc(C(=O)N2CCCCC2)no1 -3.35%
CN1c2ccccc2-c2nc3ccccc3n2C1c1ccco1 (stereo not drawn) -450%
CCOC(=O)c1[nH]c2ccc(C)cc2c1N=C(C)N(C)C 0.54%
Cc1cc2cc(CNC(=O)c3ccc(S(=O)(=O)N4CCOCC4)cc3)ccc2[nH]1 4.06%
COc1ccc(OC)c(S(=O)(=O)N(C)CC(=O)N2CCN(c3ccccc3)CC2)c1 -0.18%
CC1(C)CC(=O)C(C=NCc2cccnc2)=C(O)C1 3%
COc1cccc(N2C(=O)C3CCCN3C2c2ccc(F)cc2)c1 (stereo not drawn) -5.29%
COC(=O)C1C(=O)CC(C)(O)C(C(=O)OC)C1c1ccc2c(c1)OCO2 (stereo not drawn) 11.2%
Cc1ccc(OCC(O)CN2CCN(CC(O)COc3ccc(C)cc3Cl)CC2)c(Cl)c1 (stereo not drawn) 24.6%
CN(C(=O)COc1ccccc1)c1nnc(-c2ccncc2)s1 -26.7%
CCCOC(=O)CC1C(=O)NCCN1Cc1ccc(F)cc1 (stereo not drawn) -5.6%
O=c1cc(Cn2nnc(-c3ccc(Cl)cc3)n2)nc2sccn12 18.2%
Cc1ccc(-c2cc(C(F)(F)F)n3nc(C(=O)N4CCCC4)cc3n2)cc1 -2.27%
